For 9 molecules, Potency and outcome results are on record in PubChem BioAssay (Tox21).

The nature of assay [1]: qHTS assay to identify small molecule antagonists of the sonic hedgehog signaling (Shh) pathway (AID 1259369). Note: nearly all actives have a fitted effect of over 45% in size. Note: potency is the fitted concentration of half-maximal effect. The gist of the method:
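Screening used 3T3Gli1-Luc cells at 2,000 per well, compounds delivered in DMSO, and conditioned medium as agonist stimulus; plates incubated 24hr at 37 C and 5% CO2 before a 30min luciferase step.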
For orientation: Quantitative high-throughput screening tests each substance at several concentrations.

Assay [2] addresses Estrogen receptor beta (Homo sapiens) (UniProt Q92731). Description: qHTS assay to identify small molecule agonists of the estrogen receptor beta (ER-beta) signaling pathway (AID 1259377; active = well fitted activation curve with a large enough effect in the signal ratio in the repeat runs, not every such curve was filed as active; the % refers to the signal ratio). The gist of the method:
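Ratiometric beta-lactamase FRET read-out came after 2 h substrate loading at room temperature. It followed 16 h compound treatment at 37C of GripTite HEK293T cells carrying a UAS-bla reporter, plated in 2% charcoal-stripped FBS medium.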

For assay [3] the target is unchanged. In words: qHTS assay to identify small molecule antagonists of the estrogen receptor beta (ER-beta) signaling pathway (AID 1259378; active = well fitted inhibition curve with a large enough effect in the signal ratio in the repeat runs, not every such curve was filed as active; the % refers to the signal ratio). The gist of the method:
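ER-beta-UAS-bla HEK293T (GripTite) cells in 2% charcoal-stripped FBS medium were preincubated 6 hr at 37C, dosed with compound, then stimulated with 1 nM E2 (final) for 16 hr; beta-lactamase reporter read by B/G FRET fluorescence after 2 hr substrate loading.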

Assay [4] in a line: qHTS assay to identify small molecule agonists of the androgen receptor (AR) signaling pathway in the presence of an antagonist - cell viability counter screen (AID 1259379; active = well fitted curve in the direction sought with a large enough effect in the repeat runs; an effect the other way counts as inactive or inconclusive; note: nearly all actives have a fitted effect of over 25% in size; note: potency is the fitted concentration of half-maximal effect). The method, boiled down: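 In MDA-kb2 cells (human breast carcinoma, MMTV-luciferase), compounds at 15 concentrations plus 3.0uM nilutamide; 16 hr, 37C, 0% CO2; CellTiter-Fluor fluorescence read for viability.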

The nature of assay [5]: qHTS assay to identify small molecule agonists of the estrogen receptor beta (ER-beta) signaling pathway - cell viability counter screen (AID 1259380; active = well fitted curve in the direction sought with a large enough effect in the repeat runs; an effect the other way counts as inactive or inconclusive; note: nearly all actives have a fitted effect of over 30% in size). The gist of the method: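 Viability of ER-beta-UAS-bla HEK293T cells was determined by CellTiter-Glo luminescence following 16 hr treatment with test compounds at 37C.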
A short description of assay [6]: qHTS assay to identify small molecule agonists or antagonists of the thyroid stimulating hormone receptor (TSHR) signaling pathway - wild type cell line counter screen (AID 1259384). The gist of the method:
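Wild-type HEK293 cells were plated 18 h at 37 C/5% CO2, pin-dosed with compound plus Ro20-1724 medium, held 30 min at room temperature, then given cAMP-d2 and anti-cAMP-cryptate; fluorescence was read after 1 h. Fifteen concentrations, triplicate.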

Assay [7] deals with Thyrotropin receptor (Homo sapiens) (UniProt P16473). In words: qHTS assay to identify small molecule antagonists of the thyroid stimulating hormone receptor (TSHR) signaling pathway (AID 1259385). Note: nearly all actives have a fitted effect of over 20% in size. The method, boiled down:
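TSHR-HEK293 cells were plated and held 18 h at 37C/5% CO2, then given compound plus Ro20-1724 and stimulated with TSH at 1.5 ng/mL final. After 30 min at room temperature, cAMP was detected with cAMP-d2/anti-cAMP-cryptate (1 h) by fluorescence.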

Assay [8] in a line: qHTS assay to identify small molecule agonists of the estrogen receptor alpha (ER-alpha) signaling pathway in the presence of an antagonist - cell viability counter screen (AID 1259386; active = well fitted curve in the direction sought with a large enough effect in the repeat runs; an effect the other way counts as inactive or inconclusive;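 note: cells exposed to compounds for 22 h at 37 °C before the viability read; nearly all actives have a fitted effect of over 30% in size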; note: potency is the fitted concentration of half-maximal effect). The method, boiled down:
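Fluorescent CellTiter-Fluor viability signal from VM7Luc4E2 cells, with the reagent added during the final hour of a 22hr compound exposure at 37C in the presence of 10.0nM ICI-182,780.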

Assay [9] deals with Progesterone receptor (Homo sapiens) (UniProt P06401). In words: qHTS assay to identify small molecule agonists of the progesterone receptor (PR) signaling pathway (AID 1346784). Note: nearly all actives have a fitted effect of over 30% in size. The method, boiled down:
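Agonist qHTS: compounds pinned onto 3,000 PR-UAS-bla HEK 293T cells per well in charcoal-stripped serum medium, 16hr at 37C, then beta-lactamase activity measured by LiveBLAzer FRET fluorescence after 2 hours at room temperature.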

Assay [10] has the same target. Description: qHTS assay to identify small molecule antagonists of the progesterone receptor (PR) signaling pathway (AID 1346795; active = well fitted inhibition curve with a large enough effect in the signal ratio in the repeat runs, not every such curve was filed as active; the % refers to the signal ratio). The gist of the method:
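Antagonist mode with agonist R5020 at 1 nM final and 16 hr incubation at 37C. Reporter was beta-lactamase driven by UAS in HEK293T (PR-UAS-bla), 2% charcoal-stripped serum; signal from LiveBLAzer FRET substrate, 2 hr at room temperature.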

The nature of assay [11]: qHTS assay to identify small molecule antagonists of the progesterone receptor (PR) signaling pathway - cell viability counter screen (AID 1346798; active = well fitted curve in the direction sought with a large enough effect in the repeat runs; an effect the other way counts as inactive or inconclusive; note: series mostly up to about 92 µM; nearly all actives have a fitted effect of over 50% in size). The gist of the method: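 Cytotoxicity read as CellTiter-Glo luminescence (30 min, room temperature) in the same wells as the beta-lactamase readout. HEK293T PR-UAS-bla cells in charcoal-stripped 2% FBS received compound and R5020, then 16 h at 37C, 5% CO2.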

A short description of assay [12]: qHTS assay to identify small molecule agonists of the progesterone receptor (PR) signaling pathway - cell viability counter screen (AID 1346799). Note: nearly all actives have a fitted effect of over 45% in size. The gist of the method:
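Cytotoxicity measured by CellTiter-Glo luminescence (30 min, RT) in the same wells as the PR beta-lactamase agonist read. Those HEK293T cells had 16 h compound treatment at 37 C in 2% charcoal-stripped FBS medium.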

Assay [13] in a line: qHTS assay to identify small molecule antagonists of the TGF-beta/Smad signaling pathway - cell viability counter screen (AID 1346824; active = well fitted curve in the direction sought with a large enough effect in the repeat runs; an effect the other way counts as inactive or inconclusive; note: nearly all actives have a fitted effect of over 50% in size). The gist of the method:
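SBE-bla HEK 293T cells were plated overnight at 37 C, then given compounds in DMSO plus TGF-beta1 (added as 0.25 ng/mL solution) for 5 hr. After the bla read, CellTiter-Glo was added to the same wells and luminescence read after 30 min at room temperature.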

Assay [14] can be described thus: qHTS assay to identify small molecule agonists of the TGF-beta/Smad signaling pathway - cell viability counter screen (AID 1346829; active = well fitted curve in the direction sought with a large enough effect in the repeat runs; an effect the other way counts as inactive or inconclusive; note: top concentration of the series differs between compounds; nearly all actives have a fitted effect of over 45% in size). The gist of the method:
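After overnight seating at 37 C and 5% CO2, reporter cells got compounds for 5 hr and FRET substrate for 2 hr; cell viability then came from CellTiter-Glo luminescence.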

Assay [15] is described as follows: qHTS assay to identify small molecule agonists of the TGF-beta/Smad signaling pathway (AID 1346859; active = well fitted activation curve with a large enough effect in the signal ratio in the repeat runs, not every such curve was filed as active; the % refers to the signal ratio; note: series mostly up to about 77 µM). The gist of the method:
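Fluorescence (ex 405 nm; em 460 and 530 nm) was read 2 h after LiveBLAzer FRET substrate at RT. The preceding compound treatment of overnight-plated SBE-bla HEK293T cells lasted 5 h at 37 C.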

Assay [16] addresses Thyrotropin-releasing hormone receptor (Homo sapiens) (UniProt P34981). Description: qHTS assay to identify small molecule antagonists of the thyrotropin-releasing hormone receptor (TRHR) signaling pathway (AID 1346877; active = well fitted inhibition curve with a large enough effect in the repeat runs, not every such curve was filed as active; note: series mostly up to about 51 µM). The method, boiled down:
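In this cell-based calcium flux format, HEK293 cells expressing TRHR received test compound for 5 min before the agonist TRH (1 nM final). Dye loading lasted 2 h at 37 °C.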

For assay [17] the target is unchanged. Description: qHTS assay to identify small molecule agonists of the thyrotropin-releasing hormone receptor (TRHR) signaling pathway (AID 1346891). Note: series mostly up to about 58 µM. The method, boiled down: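 Agonist-mode intracellular calcium readout: kinetic fluorescence over 3 min at 1 s intervals after compound addition to TRHR-HEK293 cells (18 h seeded, 2 h dye-loaded at 37 C). Fifteen concentrations, triplicates.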

A short description of assay [18]: qHTS assay to identify small molecule antagonists of the estrogen receptor beta (ER-beta) signaling pathway - cell viability counter screen (AID 1259382; active = well fitted curve in the direction sought with a large enough effect in the repeat runs; an effect the other way counts as inactive or inconclusive; note: series mostly up to about 92 µM; nearly all actives have a fitted effect of over 55% in size). The gist of the method: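 Tox21 10K library tested in qHTS format on ER-beta-bla HEK293T cells stimulated with 1nM E2; 16 hr treatment at 37C. Same-well CellTiter-Glo luminescence served as the cell viability measure.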

For assay [19], the target named is Estrogen receptor (Homo sapiens) (UniProt P03372). Description: qHTS assay to identify small molecule agonists of the estrogen receptor alpha (ER-alpha) signaling pathway in the presence of an antagonist (AID 1259383). Note: top concentration of the series differs between compounds; nearly all actives have a fitted effect of over 15% in size. The method, boiled down:
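In VM7Luc4E2 cells, 4,000 per well, compounds at 15 concentrations were co-incubated 22hr at 37C with 10.0nM final ICI-182,780. Luminescence from the stably transfected 4×ERE-luciferase reporter was recorded 30min after ONE-Glo addition.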

SMILES strings stand for the structures. Values joined by “and” are separate entries in the source; they are usually repeats but may differ in a detail not shown here. Identical values can stand only once. Results filed as inconclusive are left out. A structure can be active in one record and inactive in another. Active and inactive are the calls of the source. Unless noted, calls come from the whole dose curve.

Sequence of Thyrotropin-releasing hormone receptor (Homo sapiens) (P34981 whole entry, looked up): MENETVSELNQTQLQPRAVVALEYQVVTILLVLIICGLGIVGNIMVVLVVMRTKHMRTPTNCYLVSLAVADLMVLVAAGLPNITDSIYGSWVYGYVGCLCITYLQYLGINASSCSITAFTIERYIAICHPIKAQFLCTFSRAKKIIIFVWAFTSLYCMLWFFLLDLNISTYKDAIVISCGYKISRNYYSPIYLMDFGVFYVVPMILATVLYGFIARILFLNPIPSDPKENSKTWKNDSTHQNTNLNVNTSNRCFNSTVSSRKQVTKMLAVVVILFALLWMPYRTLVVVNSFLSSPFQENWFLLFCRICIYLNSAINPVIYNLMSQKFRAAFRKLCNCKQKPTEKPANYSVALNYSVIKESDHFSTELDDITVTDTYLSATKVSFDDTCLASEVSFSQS
Sequence of Estrogen receptor beta (Homo sapiens) (Q92731 whole entry, looked up): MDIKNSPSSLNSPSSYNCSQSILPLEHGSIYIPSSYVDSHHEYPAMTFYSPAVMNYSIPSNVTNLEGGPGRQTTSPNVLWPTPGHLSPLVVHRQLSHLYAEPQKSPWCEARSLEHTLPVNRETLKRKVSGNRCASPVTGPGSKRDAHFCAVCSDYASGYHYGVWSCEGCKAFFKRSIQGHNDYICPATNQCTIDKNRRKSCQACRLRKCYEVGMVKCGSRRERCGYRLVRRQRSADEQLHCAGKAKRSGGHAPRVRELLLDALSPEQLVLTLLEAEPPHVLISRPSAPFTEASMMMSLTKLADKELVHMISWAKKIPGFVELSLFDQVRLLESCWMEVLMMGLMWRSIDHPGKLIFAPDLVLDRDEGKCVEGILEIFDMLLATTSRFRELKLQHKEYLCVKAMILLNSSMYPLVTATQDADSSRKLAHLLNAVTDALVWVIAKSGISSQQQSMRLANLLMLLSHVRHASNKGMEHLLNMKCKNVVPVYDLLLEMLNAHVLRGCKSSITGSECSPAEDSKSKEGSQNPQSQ
Sequence of Estrogen receptor (Homo sapiens) (P03372 whole entry, looked up): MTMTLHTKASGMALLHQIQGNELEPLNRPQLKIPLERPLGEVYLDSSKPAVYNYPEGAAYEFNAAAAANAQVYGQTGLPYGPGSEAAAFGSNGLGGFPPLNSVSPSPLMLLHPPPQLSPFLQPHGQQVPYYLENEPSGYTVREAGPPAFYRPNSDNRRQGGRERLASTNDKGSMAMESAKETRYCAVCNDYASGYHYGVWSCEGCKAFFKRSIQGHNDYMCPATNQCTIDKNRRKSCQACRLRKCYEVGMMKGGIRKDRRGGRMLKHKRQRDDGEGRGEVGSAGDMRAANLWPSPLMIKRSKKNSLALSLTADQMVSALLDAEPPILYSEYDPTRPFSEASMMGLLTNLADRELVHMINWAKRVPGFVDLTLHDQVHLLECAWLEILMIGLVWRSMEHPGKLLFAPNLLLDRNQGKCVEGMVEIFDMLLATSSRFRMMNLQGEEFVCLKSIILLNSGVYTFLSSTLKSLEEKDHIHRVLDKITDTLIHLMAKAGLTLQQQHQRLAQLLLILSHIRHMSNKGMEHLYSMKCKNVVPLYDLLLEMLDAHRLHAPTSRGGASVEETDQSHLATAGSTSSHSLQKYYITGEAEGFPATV
Sequence of Progesterone receptor (Homo sapiens) (P06401 whole entry, looked up): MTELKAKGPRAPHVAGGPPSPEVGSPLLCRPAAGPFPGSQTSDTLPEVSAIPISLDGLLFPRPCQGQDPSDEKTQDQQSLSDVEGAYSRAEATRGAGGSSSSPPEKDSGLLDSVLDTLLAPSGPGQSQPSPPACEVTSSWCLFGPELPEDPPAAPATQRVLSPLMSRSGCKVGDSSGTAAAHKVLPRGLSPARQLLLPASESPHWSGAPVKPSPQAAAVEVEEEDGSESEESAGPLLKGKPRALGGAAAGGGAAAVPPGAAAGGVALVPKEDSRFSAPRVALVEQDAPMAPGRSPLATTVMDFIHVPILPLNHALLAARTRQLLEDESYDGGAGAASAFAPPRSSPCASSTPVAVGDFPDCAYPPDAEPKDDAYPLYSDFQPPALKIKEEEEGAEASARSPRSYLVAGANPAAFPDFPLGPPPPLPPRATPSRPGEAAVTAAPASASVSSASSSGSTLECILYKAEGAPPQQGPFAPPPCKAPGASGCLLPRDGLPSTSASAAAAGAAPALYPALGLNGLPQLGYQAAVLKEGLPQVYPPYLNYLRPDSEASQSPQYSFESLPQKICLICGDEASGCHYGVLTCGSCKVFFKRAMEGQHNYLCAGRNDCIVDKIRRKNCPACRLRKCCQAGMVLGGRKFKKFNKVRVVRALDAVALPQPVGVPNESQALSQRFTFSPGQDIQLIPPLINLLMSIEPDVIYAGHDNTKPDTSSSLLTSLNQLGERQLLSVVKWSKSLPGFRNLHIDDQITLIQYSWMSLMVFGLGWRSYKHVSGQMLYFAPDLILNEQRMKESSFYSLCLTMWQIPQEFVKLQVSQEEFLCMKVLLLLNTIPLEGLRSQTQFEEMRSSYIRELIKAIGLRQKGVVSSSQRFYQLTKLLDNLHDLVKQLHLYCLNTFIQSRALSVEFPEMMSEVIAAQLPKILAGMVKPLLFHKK
Sequence of Thyrotropin receptor (Homo sapiens) (P16473 whole entry, looked up): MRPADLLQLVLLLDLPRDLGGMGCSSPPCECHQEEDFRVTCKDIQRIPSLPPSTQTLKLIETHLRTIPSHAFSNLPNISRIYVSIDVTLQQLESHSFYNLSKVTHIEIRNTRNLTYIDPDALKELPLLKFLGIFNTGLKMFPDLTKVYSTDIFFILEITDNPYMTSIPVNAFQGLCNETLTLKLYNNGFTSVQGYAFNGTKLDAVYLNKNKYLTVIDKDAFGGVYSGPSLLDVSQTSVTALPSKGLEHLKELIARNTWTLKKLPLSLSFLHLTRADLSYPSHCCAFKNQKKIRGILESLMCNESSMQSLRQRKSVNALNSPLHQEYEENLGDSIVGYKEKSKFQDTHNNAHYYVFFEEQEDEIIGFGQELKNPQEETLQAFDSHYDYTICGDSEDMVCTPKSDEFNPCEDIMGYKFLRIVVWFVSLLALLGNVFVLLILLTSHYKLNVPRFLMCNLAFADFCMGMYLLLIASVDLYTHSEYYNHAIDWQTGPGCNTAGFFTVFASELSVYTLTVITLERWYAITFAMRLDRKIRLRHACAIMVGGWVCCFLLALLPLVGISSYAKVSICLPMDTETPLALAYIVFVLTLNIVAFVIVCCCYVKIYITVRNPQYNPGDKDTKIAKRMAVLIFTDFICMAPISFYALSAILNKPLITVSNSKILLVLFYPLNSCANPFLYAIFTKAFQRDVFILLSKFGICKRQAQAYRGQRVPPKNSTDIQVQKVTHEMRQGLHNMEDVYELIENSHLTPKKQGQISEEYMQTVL

Turning to `O=C(O)/C=C\C(=O)O`, the Potency result in [1], in [3], in assay [4], in assay [5], in assay [8] and in [9] was “inactive” each time. In addition, the Potency result in assay [11], in assay [12] and in assay [14] was “inactive” in each case. Besides, the call in assay [2], in [6], in assay [7], in assay [10], in [13] and in assay [15] was inactive. Further, the molecule was called inactive in [16] and in assay [17].

With `C/C=C/c1ccc(OC)cc1`, the Potency result in assay [1], in [3], in [4], in assay [8], in assay [9] and in assay [11] was “inactive” in each case. Besides, the Potency result in assay [12] and in assay [14] was “inactive” each time. Moreover, the call in [2], in assay [6], in assay [7], in [10], in assay [13] and in assay [15] was inactive. Also, the result in assay [16] and in [17] was inactive.

`O=C(O)c1[nH]n(-c2ccc(S(=O)(=O)O)cc2)c(=O)c1N=Nc1ccc(S(=O)(=O)O)cc1`: the Potency result in [1] was “inactive and 57.1 µM (active)”; in assay [4] it was 23.7 µM (active) and 54.6 µM (active) and 28.6 µM (active); in [8] it was 29.8 µM (active) and 61.3 µM (active) and 25.5 µM (active). The Potency entry in assay [18], in assay [19], in [11], in assay [12] and in assay [14] was “inactive” each time. Further, the molecule was called inactive in assay [6], in [7], in assay [13], in [15], in assay [16] and in [17].

Regarding `O=C(O)C(=O)O`, the Potency entry in [1] was “inactive and 1.22 µM (active)”. Besides, the Potency entry in [4], in assay [5], in assay [8], in assay [9], in assay [11] and in assay [12] was “inactive” in each case. Besides, in assay [14], the Potency entry was “inactive”. The call in [6], in [7], in assay [10], in [13] and in assay [15] was inactive.

`OC(Cn1cncn1)(Cn1cncn1)c1ccc(F)cc1F`: the Potency entry in assay [1], in assay [3], in [4], in [5], in assay [19] and in assay [8] was “inactive” each time. The Potency entry in assay [9], in assay [11], in assay [12] and in assay [14] was “inactive” each time. Also, the molecule was classed as inactive in assay [2], in assay [6], in assay [7], in assay [10], in assay [13] and in [15].

For `N=C(N)c1ccc(OCCCCCOc2ccc(C(=N)N)cc2)cc1`, the Potency in assay [1] was 3.84 µM (active) and 2.33 µM (active) and 18.8 µM (active). The Potency result in assay [4], in assay [5], in assay [18], in [19], in [8] and in [9] was “inactive” each time. Besides, the Potency entry in assay [11], in [12] and in assay [14] was “inactive” in each case. The molecule was called inactive in assay [6], in [7], in [10], in assay [13], in [15] and in assay [16]. Also, the molecule was classed as inactive in [17].

With `CNC[C@H](O)c1cccc(O)c1`, the Potency entry in [1], in assay [3], in assay [4], in [8], in assay [9] and in assay [11] was “inactive” each time. In addition, the Potency result in [12] and in assay [14] was “inactive” throughout. The result in assay [2], in [6], in assay [7], in assay [10], in assay [13] and in assay [15] was inactive.

`O=C1CN(/N=C/c2ccc([N+](=O)[O-])o2)C(=O)N1`: the Potency is 48.4 µM (active) and 27.3 µM (active) and inactive in assay [1]; 27.2 µM (active) and 61.1 µM (active) and 23.7 µM (active) in assay [4]; 30.5 µM (active) and 54.5 µM (active) and 18.8 µM (active) in assay [8]. Moreover, the outcome in assay [2], in [6], in [7], in assay [10], in assay [13] and in assay [15] was inactive. Further, the result in [16] and in assay [17] was inactive. The Potency entry in [18], in [19], in [9], in [11], in [12] and in [14] was “inactive” in each case.

Take `CC(=O)Nc1nnc(S(N)(=O)=O)s1`: the Potency result in assay [1], in assay [3], in assay [4], in assay [18], in assay [19] and in assay [8] was “inactive” in each case. The Potency result in assay [9], in assay [11], in [12] and in assay [14] was “inactive” throughout. Also, the outcome in assay [2], in [6], in assay [7], in assay [10], in assay [13] and in assay [15] was inactive. Besides, the outcome in [16] and in assay [17] was inactive.
